± gives the standard deviation of the averaged measurements. In all, about 25,000 sequences were measured (“ln(normalized median fluorescence intensity)”: median about 10, highest 2% from about 12 on). Many of the other results were omitted from the sample, so the highest values are more common in it than they were.
system: PfAP2-G AP2 domain (GST-tagged); test: gcPBM binding intensity (ln(normalized median fluorescence intensity)); higher = stronger DNA binding
Procedure, shortened: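 Binding intensity is the highest Masliner-normalised natural-log median intensity over replicate spots in either probe orientation. To obtain it, GST-tagged P. falciparum DNA-binding domains made in E. coli were incubated for 1 h on an Agilent 4 × 180k array of primer-extended double-stranded 36-bp intergenic genomic probes plus negative controls. Detection used Alexa488 anti-GST antibody with scanning at 488 nm.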

Sequence	gcPBM binding intensity (ln)
TTATAAAATTACTTGGTGCATTAGAATATTTCAATA	10.1 ± 0.3
ATAAACATCGGTAGTACACACATTCATGTACTTGAT [CACACA_site3037]	11.8 ± 1
TATTTTACACATTTACGTACATAAATATATATATAT [XGTACX_site8788]	11.6 ± 0.95
TCATTTCACAGACACACACACACAAGATATTTCCTT [CACACA_site7774]	10.1 ± 0.11
AAATTATTTCCGTGTACACATAAATATATATTTTAT [CACACA_site5121]	11.8 ± 0.83
ATAATATAATAAACGTGTACACAATTAAATTATTAT [XGTACX_site3491]	11.8 ± 0.76
GTATATATTTAAACACGTACACAAAACCCAAAAAAT [XGTACX_site8110]	11.8 ± 0.96
AATAAATATAGGTACACACACAAATATGTACATATC [CACACA_site6976]	11.7 ± 0.92
AAATTATATATAAAATGTACATATGTAGGTAATTTT [XGTACX_site5047]	10.9 ± 0.49
TATATATATCTGTACACACACACATATAAATAAATA [CACACA_site4405]	11.4 ± 1
TATATAAAAATATGTTGTACGCATTTATAAATATAT [XGTACX_site3758]	11.6 ± 0.98
GTTCCATATATTACATGTACATATTTTTACATTTAA [XGTACX_site660]	11.2 ± 0.72
AAAAAATATTTTTACAGTACATATATATAAAATGTT [XGTACX_site3215]	10.9 ± 0.58
GATAAAGTAAAAATATGTACATATATATTTTAAGTT [XGTACX_site6439]	11.4 ± 0.78
TTTTTTTTTTTTTTTTTTATATTTCATAATTTCATT [XGTACX_negctrl_site579]	9.33 ± 0.71
ATATATTTTGATTGCACACAGAATTTAAATCATGAT [CACACA_site2343]	10.1 ± 0.2
TTCTTTTTCCAATTTGCACACCACAAAATTATATAT [CACACA_site2909]	10.5 ± 0.28
AATATATACATATATGTACACACATTACAGATGTAC [CACACA_site8227]	11.5 ± 0.73
TTCCTTAATCAATATTGTACTTTTTATAAATTTAGT [XGTACX_site3678]	11.4 ± 0.85
ATAATTATCATAGGATGTACATATTTATTTTGTATA [XGTACX_site7797]	11.2 ± 0.67
TATATATATATTATATGTACACAAGGAAATATGCAT [XGTACX_site5637]	11.5 ± 0.75
TTTTTTTTTTTTACGTGTACATAAATGTTAAGTAAT [XGTACX_site3901]	11.4 ± 0.91
TATATATATTTATGTACACACATATATACCTTTCAT [CACACA_site5479]	11.4 ± 0.86

Sequence	gcPBM binding intensity (ln)
ATATATATAATTTGTACACACAAATATGCATATATA [CACACA_site3432]	11.3 ± 0.98
TAAAAAAAAACATATACACACAAAAACGTACACATA [CACACA_site1354]	11.8 ± 1.1
AAACCAAAAATAACACGTACAAAAATAAAAAGTATA [XGTACX_site4261]	11.2 ± 0.74
CTTCCTTAGGAATGTACACACATATAAAATATGTTG [CACACA_site6355]	11.4 ± 0.84
TATATGCACTTAATATGTACACAAAAAAAAAAAAAA [XGTACX_site6199]	11.5 ± 1.2
ATTATATTAAAATACACACCCAAATATTAAAAAGAT [CACACA_site5613]	10.4 ± 0.19
AAGGGGAAAAAAAAAAGTACACAAACATAGGATAAT [XGTACX_site377]	11.7 ± 1
TTTGAGATGTGGTGTACACAAAATTAGGTACACATC [CACACA_site5773]	12 ± 0.85
CTCAATATATTTGATTTACACACTTACAATGTATAT [CACACA_site8982]	10.04 ± 0.078
TTTTTTTTTTTTTTTTTTTTTTTATGTTCTTAAAAA [GTGCAC_negctrl_site62]	9.56 ± 0.35
ATAAAAAAAAAAAAAAGTACACATATAAAAGTATTG [XGTACX_site8265]	11.6 ± 0.91
TATAATGAACATATGTGTACATATATTTTTTAAATT [XGTACX_site8736]	11.4 ± 0.72
TATATATATATATATACACACATTTTTAATGATAAA [CACACA_site2695]	10.1 ± 0.37
TAAAGTTATGCAATAACACACATATACAATACATAT [CACACA_site6698]	9.98 ± 0.057
ATGGTAGTGATTAAAAGTACACGTAATTGTAAAAAT [XGTACX_site387]	11.7 ± 0.79
TTGTTATATTACAGTAGTACATTTAAAATCTACTAC [XGTACX_site2620]	11.4 ± 0.93
AATATATATATGTGTACACATCCAAAATAGGCATAC [CACACA_site5705]	11.7 ± 1.1
TAAGCCAAGGGATAAATAAAATAACAAAATGAAATC [GTGCAC_negctrl_site601]	9.66 ± 0.36
ATAATAAATAAATAATGTACATATGAAAGAATAAAT [XGTACX_site8355]	11.1 ± 0.49
TATATATATATGTGTAGTACAACAAATATGAAAAAT [XGTACX_site4059]	11.7 ± 0.86
TTTTTATTTATATGATACTTATATATATATATATAT [CACACA_negctrl_site462]	10.2 ± 0.35
GACATATTCCCCCCCACACACACACCCACATACATA [CACACA_site2302]	11.8 ± 0.71
ATAATTCCAAGAATTTCATATATCTGAATTTTAGGT [GTGCAC_negctrl_site283]	9.61 ± 0.2

Sequence	gcPBM binding intensity (ln)
TTGCATTAATTTATGTGTACATATAAATTTTTATTT [XGTACX_site3060]	11.6 ± 0.88
TTTTTTATTTGACAAGCACACACTTAAATATATATA [CACACA_site3358]	10.2 ± 0.33
TGTATTATTAATATTTGTACGTAATAATAAAAACAT [XGTACX_site3716]	11.5 ± 1
TAATAAATAAGACACACACACATATATATATATTAT [CACACA_site1389]	10.01 ± 0.042
TGAAATTTATAATAGTGTACAAAGAAAAAAAAAAAA [XGTACX_site4965]	11 ± 0.78
GATACACCAAATAACTGTACGCACGTGTAATATTAA [XGTACX_site3441]	11.6 ± 0.83
TATGAGGAAACGTGGTGTACTTTTTTTTAATAAAAA [XGTACX_site1351]	11.6 ± 0.93
CAGTATTACATGAGGACACACACAAAAAAAATATAT [CACACA_site8156]	11.3 ± 0.86
ATGTTTGATGCTACACGTACACACCTTGCAAATATT [XGTACX_site1644]	11.6 ± 1
AAAATATATACACAAACATGCATATAATAAATAAAT [TGCATGCA_site711]	9.895 ± 0.064
AGGTCATACATAAAATGTACATATATATAAATATAT [XGTACX_site7147]	10.9 ± 0.54
AAAATTATTAAATATGTACACACGTACATTTTATAA [CACACA_site8750]	11.6 ± 0.88
AAACCGAATTTACATGAATGTAAATTATGTTGTTTT [CACACA_negctrl_site1834]	9.53 ± 0.13
ATTAACACATTTAAGTGTACATATATAAATATATAT [XGTACX_site7098]	11.4 ± 0.83
TATATATATATATAATGTACAGAAAAAAAAAAAAAA [XGTACX_site6141]	10.8 ± 0.86
TTATAAATAAAAAATACACACATATATTTATTTATA [CACACA_site6242]	9.77 ± 0.028
TTGCCCATTTCATTAACACACAAATGTTTATATTCT [CACACA_site4569]	10.17 ± 0.071
AAATTACTTTCACAGTGTACTTGGAAAAAAAAAAGA [XGTACX_site1046]	11.3 ± 0.8
CATATTTTGAACTTCACACATATATATATATATATA [CACACA_site4228]	10.3 ± 0.54
AATATATATTCATGTGTACACACAAAAAAAAATAAA [CACACA_site8690]	11.6 ± 0.84
TATGTGTGCAAAAACTGTACACATTAAAGGTATATA [XGTACX_site7627]	11.7 ± 1.1

Reference: the supplement of paper PMC11417369
